This is an account of results in PubChem BioAssay.

Molecules are shown by their SMILES. Activity calls are given as the source filed them. The rule behind the calls is not given here.

This test is described as follows: compounds altering viability of human ES cells (AID 493140).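 Note: cells exposed to compounds for four days before counting.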 To be noted: human embryonic stem cell survival screen; stronger effect = higher value.
With `CCCCC/C=C\C=C\C(O)CCCCCCCC(=O)O` (configuration not stated), the survival was 83.9 (inactive).

With `CCCCC/C=C\C\C=C/C=C/C=C/[C@@H](SCC(N)C(=O)NCC(=O)O)[C@@H](O)CCCC(=O)O` (some centres not stated), the survival is 109 (inactive).

Take `CC(=O)CC(=O)[C@@]1(O)CC[C@H]2[C@@H]3C=C(C)C4=CC(=O)CC[C@@H]4[C@H]3CC[C@@]21C`: the survival is 10.6 (inactive).

For `NC(=O)c1ncn([C@@H]2O[C@H](CO)[C@H](O)C2O)n1` (some centres not stated), the survival is 1.33 (inactive).

On to `CCCCCCCCC1OC1CCCCCCCC(=O)O` (configuration not stated), for which the survival is 92.8 (inactive).

As to `CCCCCC#CC[C@@H](O)/C=C/C=C/C=C\[C@@H](O)CCCC(=O)O`, the survival is 71.7 (inactive).

Regarding `NCC1OC(O[C@@H]2C(O)[C@H](OC3C(O)C(N)CC(N)C3OC3OC(CO)C(O)C(O)C3N)O[C@@H]2CO)C(N)C(O)C1O` (some centres not stated), the survival is 5.75 (inactive).
